Measured values from PubChem BioAssay AID504332 (National Center for Advancing Translational Sciences (NCATS), 2011).
About 31,000 (8.9%) of roughly 350,000 compounds were called active. Inconclusive results (about 15%) are left out. Shown is part of a subset that was picked to be rich in actives. Values without a mark were called inactive. Calls come from the whole dose curve; as a rule, active = well fitted inhibition curve with a large enough effect; inconclusive = small, poorly fitted or top-dose-only effect; inactive = no such curve, though single readings can be large or run the other way.

These compounds were tested against Histone-lysine N-methyltransferase EHMT2 (Homo sapiens) (UniProt Q96KQ7) (assay: qHTS Assay for Inhibitors of Histone Lysine Methyltransferase G9a). Details: G9a H3K9 monomethylation, AlphaScreen, 2 h; series mostly up to 59 µM; activity, negative = inhibition: at the top concentration.
Description: Methylated lysines, on the N-terminal tails of histone proteins serve as epigenetic markers to recruit factors that can then modify local chromatin structure to lead to functional consequences. G9a and other members of the SUV39 family of the SET domain-containing superfamily of histone lysine methyltransferases (HMT) have been identified to specifically methylate Lys9 of histone H3 (H3K9). G9a catalyzes the mono- and di-methylation of H3K9 in mammalian euchromatic regions, where the resulting H3K9me2 is indicative of transcriptional repression. […] The inhibition of G9a will result in transcriptional activation and work synergistically with DNA methyltransferase and histone deacetylase inhibitors, to kill cancer cells. This qHTS assay for identification of G9a inhibitors is a chemiluminescence based AlphaScreen (PerkinElmer). Methylation of biotinylated-histone peptide is measured through specific antibody-based detection, in conjunction with streptavidin-coated donor and anti-IgG antibody-coated acceptor beads. The method is particularly well suited for detection of inhibitors acting by the desired histone peptide competitive mechanism and is applicable to testing other HMTs. Although AlphaScreen has significant advantages with its utility in a variety of epigenetic target assays, the primary screening data provided in this deposition should be used with caution due to the prevalence of screening artifacts. An AlphaScreen counterscreen is highly recommended to be run against any putative actives to eliminate non specific artifacts. Alternatively, one can use other AlphaScreen assays in PubChem to filter out promiscuous hits. Quinn et al. A chemiluminescence-based method for identification of histone lysine methyltransferase inhibitors. Mol Biosyst 6(5): 782-8. 2010. PMID: 20567762 [2] Baell,Holloway. New substructure filters for removal of pan assay interference compounds (PAINS) from screening libraries and for their exclusion in bioassays. J Med Chem. 53(7):2719-40. 2010. PMID: 20131845 NIH Molecular Libraries Probe Production Network [MLPCN] NIH Chemical Genomics Center [NCGC] Structural Genomics Consortium (SGC) NIH Grant: 5U54 MH084681-02
To each well of a 1,536w plate, 2ul of HMT enzyme (final 20nM) were added, using a nanoliter dispenser. The G9a- and GLP-inhibitor BIX-01294 (CID: 25150857) are used as an intraplate control, with a 16-point titration in duplicate. A Kalypsys pin-tool transferred 23nl of library compound solution in DMSO to each well. Following a 15 min incubation of enzyme with compounds at room temperature, 1ul mixture of b-H3K9 peptide substrate (final 500nM) and SAM cofactor (final 20uM) were added. Reactions were allowed to proceed at room temperature for 2 hours. Methylated b-H3K9 peptide product was detected with 0.5 ug/mL rabbit polyclonal anti-monomethyl histone H3K9 antibody (Abcam Inc., Cambridge, MA) and 20 ug/mL each streptavidin-coated donor and anti-rabbit IgG acceptor AlphaScreen beads. Antibody and beads were added in a 1ul dispense, for a final volume of 4ul, and plates were incubated, protected from the light, for 10 min at room temperature. Microplates were then read on an EnVision multilabel plate reader using the 1,536 plate HTS AlphaScreen aperture (excitation time 80 ms, measurement time 240 ms).
% is set by controls: 0 for no effect and ±100 for the full control effect; potency is the fitted concentration of half-maximal effect.
Note: nearly all actives have a fitted effect of over 75% in size.

Histone-lysine N-methyltransferase EHMT2 (Homo sapiens), sequence (Q96KQ7 913-1193 limits assumed): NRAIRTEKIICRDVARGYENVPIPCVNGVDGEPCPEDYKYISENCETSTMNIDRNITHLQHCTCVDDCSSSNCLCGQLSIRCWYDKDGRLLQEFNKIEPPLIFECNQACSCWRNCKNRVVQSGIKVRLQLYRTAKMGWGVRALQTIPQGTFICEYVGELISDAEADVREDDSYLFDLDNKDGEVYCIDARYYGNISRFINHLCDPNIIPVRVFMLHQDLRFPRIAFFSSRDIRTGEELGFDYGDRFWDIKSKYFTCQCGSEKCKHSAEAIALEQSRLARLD

SMILES | activity, negative = inhibition | Potency
Cc1ccc(-n2cc(CN(C)Cc3nccn3C)c(-c3cccc(C)c3)n2)cc1 | – | 39.8 µM (active)
Nc1c(N(Cc2ccco2)C(=O)c2cccc(F)c2)c(=O)[nH]c(=O)n1Cc1ccccc1 | -3.15% [at 12.7 µM] | –
COCCn1c(C)cc(C(=O)COC(=O)CNC(=O)c2ccco2)c1C | 26.7% | –
O=C(CN1CCOCC1)Nc1cc(Cl)ccc1Cl | 53.9% | –
O=C(Cn1c(=O)nc(-c2ccccc2)c2cc(Cl)ccc21)NCc1ccc(Cl)cc1 | -4.4% | –
CC(=O)c1ccc(N2CCN(C(=O)c3ccc(Cl)c(S(=O)(=O)NC4CC4)c3)CC2)c(F)c1 | -35.2% [at 102 µM] | –
COc1ccccc1NC(=O)C(C)OC(=O)c1ccc(-n2cnnn2)cc1 (centres undefined) | -8.77% [at 102 µM] | –
CCOC(=O)CNC(=O)CSc1nnc(-c2cccc(OC)c2)n1CC | – | 50.1 µM (active)
Cc1cc(C)cc(NC(=O)C(c2ccccc2)N2CCN(CC(=O)N3CCCC3)CC2)c1 (centres undefined) | – | 50.1 µM (active)
Cc1csc(NC(=O)C2CCN(S(=O)(=O)c3ccccc3)CC2)n1 | -7.29% [at 102 µM] | –
CCOC(=O)c1c(-c2ccc(-c3ccccc3)cc2)csc1NC(=O)CCC(=O)O | -35% [at 102 µM] | –
O=S(=O)(c1ccc(F)cc1)N1CCN(Cc2ccccc2C(F)(F)F)CC1 | – | 10 µM (active)
COc1ccc(C(=O)NNC(=S)NC(=O)c2ccccc2)cc1 | – | 22.4 µM (active)
COc1ccc(C(=O)N2CCN(c3ncccn3)CC2)cc1S(=O)(=O)N1CCOCC1 | 10.4% [at 12.7 µM] | –
O=C(NC(=S)Nc1ccc2oc(=O)ccc2c1)c1ccc(-c2cccc(Cl)c2Cl)o1 | – | 10 µM (active)
Cc1ccc(NC(=O)C(=O)NCc2ccco2)c(C)c1 | -4.41% [at 102 µM] | –
CC(=O)c1ccc(OCCCC(=O)Nc2ccc(C)c(S(=O)(=O)N3CCOCC3)c2)cc1 | – | 50.1 µM (active)
CCOC(=O)c1cc(=O)c2ccc(OCc3ccccc3)cc2o1 | -4.05% [at 102 µM] | –
COc1ccc(NC(=O)CCNS(=O)(=O)c2ccc3c(c2)CCCC(=O)N3)cc1Cl | -13.5% | –
CCOc1ccc(-c2nnc3ccc(SC)nn23)cc1 | 12.5% [at 102 µM] | –
Cc1ccc2nc3c(cc(C(=O)NC4CCCCC4)c(=N)n3C(C)C)c(=O)n2c1 | 3.7% | –
CCS(=O)(=O)N1CCC(n2c(C)nc3cccnc32)CC1 | 7.57% | –
Cc1cccc(CNC(=O)c2cnc3sc(N4CCCCC4)nn3c2=O)c1 | 7.83% | –
COc1ccc(S(=O)(=O)NCc2cccn2Cc2cccc(C)c2)cc1Cl | -4.35% | –
O=C(NCCc1csc(-c2ccc(C(F)(F)F)cc2)n1)C(=O)Nc1ccc(F)c(Cl)c1 | 12.8% | –

SMILES | activity, negative = inhibition | Potency
Cc1ccc(NC(=O)c2cc3cc(C)ccc3n2C)cc1 | -9.16% | –
CC(=O)c1sc(N/N=C\c2ccc(C)cc2)nc1C | 8.51% | –
N#CC1=C(N)N(c2ccccc2)C2=C(C(=O)CCC2)C1c1ccccc1 (centres undefined) | -1.58% | –
CCOC(=O)c1c(S(=O)(=O)N2CCCC(C(=O)NCc3cccc(C)c3)C2)c(C)n(C)c1C (centres undefined) | 5.95% | –
CC(Oc1ccccc1)C(=O)Nc1oc(-c2ccco2)c(-c2ccco2)c1C#N (centres undefined) | – | 28.2 µM (active)
CCOc1ccc(S(=O)(=O)N2CCCC(C(=O)N3CCC(C(N)=O)CC3)C2)cc1Cl (centres undefined) | 10.8% [at 102 µM] | –
CCOc1ccc(-c2nonc2NC(=O)c2oc3ccc(C)cc3c2C)cc1OCC | 10.3% | –
CC(=O)c1c(C)[nH]c(C(=O)OCC(=O)Nc2c(C)cccc2C)c1C | -11.6% [at 12.7 µM] | –
COc1ccc(C(=O)NC2=NCCS2)c(OC)c1 | 5.43% [at 12.7 µM] | –
CCc1ccc(NC(=O)CSc2nc3c([nH]c4ccccc43)c(=O)n2-c2cccc(OC)c2)cc1 | -2.08% | –
COC(=O)c1ccc(COC(=O)CNC(=O)c2cccc(OC)c2)o1 | 9.25% | –
O=C(Nc1ccc(Cl)cc1)N1CCc2[nH]c3ccccc3c2C1 | 9.49% [at 102 µM] | –
O=C(CSc1nc(Nc2ccc(F)c(F)c2)c2ccccc2n1)c1ccc(Cl)cc1 | 3.17% | –
CC(C)Cn1c(CCC(=O)O)ccc1-c1cccs1 | – | 17.8 µM (active)
COc1ccc(CCNC(=O)c2cn(C)c3ccc(S(=O)(=O)N(C)C4CCCCC4)cc3c2=O)cc1OC | 7.95% | –
N#C/C=C\Oc1ccc(Cl)cc1N | – | 44.7 µM (active)
COc1ccccc1-n1cn[nH]c1=S | -42.9% [at 12.7 µM] | –
CCOc1ccc(CNC(=O)c2ccc3nc(CC)c(CC)nc3c2)cc1OC | -2.75% | –
Cc1sc2ncnc(N3CCC(C(=O)Nc4ccc(F)cc4Cl)CC3)c2c1C | -22.6% [at 12.7 µM] | –
CCCCC12CN3CC(C)(CN(C1)C3c1ccc(O)c(OC)c1)C2=O (centres undefined) | -6.49% | –
COc1ccc(-c2cc(C(=O)N(C)CC(=O)Nc3ccccc3Cl)c3ccccc3n2)cc1OC | -0.839% [at 102 µM] | –
CCCOc1ccc(-c2cccc(NS(=O)(=O)c3ccccc3)c2)nn1 | -0.99% | –
COc1ccccc1N1CCN(c2ncnc3onc(-c4cccc(Cl)c4)c23)CC1 | 5.72% | –
CC[C@H](C)C(=O)N[C@H]1CCCN1C(=O)/C=C/c1ccccc1 | 11.1% [at 2.33 µM] | –
